Measured values taken from PubChem BioAssay (NCI).
This is part of a sample that, as a whole, favours compounds with a hit. Of some 83,000 tested, about 20% had one in any assay.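 Values shown are percent growth following 48 h exposure of cells in 96-well plates to a single concentration of compound; below 10 was considered active.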 A number with no mark means an inactive call. Calls of active or inactive are those of the source.

Key:
Assay in all cases: NCI-60 one-dose screen, 48 h (100 = growth as untreated, 0 = no growth, -100 = all killed)
NCI-H23 lung = conditions: 10 µM unless noted
NCI-H226 lung = conditions: 10 µM unless noted
NCI-H322M lung = conditions: 10 µM unless noted
HOP-62 NSCLC = conditions: 10 µM unless noted
NCI-H460 lung = conditions: 10 µM unless noted
HOP-92 NSCLC = conditions: 10 µM unless noted
NCI-H522 lung = conditions: 10 µM
786-0 renal = conditions: 10 µM unless noted
COLO 205 colon = conditions: 10 µM unless noted
A549/ATCC NSCLC = conditions: 10 µM unless noted

Row | SMILES | growth (NCI-H23 lung) | growth (NCI-H226 lung) | growth (NCI-H322M lung) | growth (HOP-62 NSCLC) | growth (NCI-H460 lung) | growth (HOP-92 NSCLC) | growth (NCI-H522 lung) | growth (786-0 renal) | growth (COLO 205 colon) | growth (A549/ATCC NSCLC)
1 | Cc1onc(-c2ccccc2Cl)c1C(=O)N[C@@H]1C(=O)N2[C@@H]1SC(C)(C)[C@@H]2C(=O)O | 112% | 99.2% | 104% | 97.1% | 112% | 110% | 96.1% | 99% | 109% | 
2 | CCN(CC)c1ccc(N=C2C=CC(=O)C=C2NC(C)=O)cc1 | 92.9% | 93.7% | 105% | 107% | 106% | 104% |  | 111% | 96.8% | 100%
3 | N#Cc1c(-c2ccccc2)cc(-c2ccccc2)n(CC(=O)O)c1=O | 70.2% | 75.2% | 96.9% | 53.8% | 40.7% | 61.7% |  | 62.9% | 68.4% | 51.9%
4 | CN(C)c1ncnc2c1ncn2C1CCCCO1 (configuration not stated) | 101% | 98.5% | 98.9% | 110% | 113% | 71% |  | 99.4% | 98.3% | 104%
5 | O=C(COc1cccc(/C=C2\Oc3ccc4ccccc4c3C2=O)c1)c1ccc([N+](=O)[O-])cc1 | 93.8% | 85.8% | 106% | 87.6% | 100% | 81.2% | 35.8% | 103% | 114% | 
6 | COc1cc(/C=N/NC(=O)c2ccc(C(F)(F)F)nc2Nc2cc(Cl)ccc2C)cc(OC)c1OC | 104% | 96.6% | 105% | 99.7% | 108% | -30% (active) |  | 97.7% | 109% | 103%
7 | CCN(Cc1cccc(S(=O)(=O)[O-])c1)c1ccc(C(=C2C=CC(=[N+](CC)Cc3cccc(S(=O)(=O)O)c3)C=C2)c2ccccc2S(=O)(=O)O)cc1 | 97.3% | 93.8% | 98.1% | 99.3% | 107% | 87.3% | 99.4% | 92.7% | 107% | 
8 | Cn1c(N2N=C(c3ccc(Cl)cc3)CC2c2ccccc2)nc(-c2ccccc2)c(C#N)c1=O (configuration not stated) | 66.3% | 74.5% | 83.5% | 83% | 58.7% | 16% |  | 84.4% | 99.4% | 64.8%
9 | [N-]=[N+]=NCc1cccc(/C(O)=C/C(=O)C(=O)O)c1 | 85.4% | 86.1% | 93.8% | 94.5% | 104% | 92.7% |  | 97.3% | 99.6% | 93.6%
10 | COc1ccc(C2=NN(C=O)C(c3cccc(Nc4ccnc5cc(Cl)ccc45)c3)C2)cc1 (configuration not stated) | 23.5% | 39.7% | 45.8% | 13.2% | 14.3% | 36.9% |  | 28.5% | 0.0234% (active) | 30.2%
11 | COC(=O)Nc1ccc2ccc3c(NC(=O)OC)ccc4ccc1c2c43 (tested in a mixture with another compound) | 65% | 83.3% | 65% | 48.5% | 26.5% | 9.3% (active) |  | 60% | 30.8% | 41.2%
12 | CN1CCN(CCCCCN=c2cc3c(=O)n(CCCCCN4CCN(C)CC4)c(=O)c4c(NCCCCCN5CCN(C)CC5)cc5c(O)n(CCCCCN6CCN(C)CC6)c(=O)c2c5c4-3)CC1 | 34.1% | 0.125% (active) | -23.2% (active) | 14.6% | 5.16% (active) | 2.86% (active) |  | 92.9% | -15.4% (active) | 5.01% (active)
13 | CCOC(=O)C(C(=O)OCC)C1CCCCC1 | 106% | 98.7% | 94% | 107% | 106% | 82.4% |  | 96.4% | 112% | 96.8%
14 | COC(=O)[C@H](Cc1cn(C)cn1)NC(=O)[C@H](C)NC(=O)Nc1cc(C(F)(F)F)cc(C(F)(F)F)c1 | -60.9% [100 µM] (active) | -33.9% [100 µM] (active) | -54.6% [100 µM] (active) | -95.3% [100 µM] (active) | -34.3% [100 µM] (active) | -95.3% [100 µM] (active) |  | -80.8% [100 µM] (active) | -92% [100 µM] (active) | -25% [100 µM] (active)
15 | O=Cc1ncc(-c2ccc(C(F)(F)F)cc2)c(NC2CCCCCC2)n1 | -73.1% [100 µM] (active) | 28.2% [100 µM] | -5.95% [100 µM] (active) | -94.9% [100 µM] (active) | -51.3% [100 µM] (active) | -95.4% [100 µM] (active) |  | -82.1% [100 µM] (active) | -60.5% [100 µM] (active) | -79.2% [100 µM] (active)
16 | O=C(/C=C/c1cccc(Nc2ccnc3cc(Cl)ccc23)c1)c1ccc(Cl)cc1 | 45.9% | 49.5% | 67.3% | 50.2% | 66.7% | 45.8% |  | 58% | 80.1% | 79.4%
17 | O=C(CNC(=O)c1cccc2ccccc12)Nc1ccccc1Cc1ccccc1 | 52.1% [5 µM] | 72.3% [5 µM] | 78.4% [5 µM] | 36.4% [5 µM] | 17.9% [5 µM] | 53.5% [5 µM] |  | 45.3% [5 µM] | 29.4% [5 µM] | 27% [5 µM]
18 | O=C1Nc2ccc(Cl)cc2[C@@](C#CC2CC2)(C(F)(F)F)O1 | 87.8% | 81.4% | 80.9% | 104% | 102% | 93.2% |  | 96.6% | 127% | 70.7%
19 | CS(=O)(=O)N1CCN(Cc2cc3nc(-c4cccc5[nH]ncc45)nc(N4CCOCC4)c3s2)CC1 (tested in a mixture with another compound) | 23.4% | 8.7% (active) | 3.39% (active) | 23.6% | 21.7% | -37.6% (active) |  | -10.5% (active) | 8.18% (active) | 4.32% (active)
20 | O=C(CC(C(=O)c1ccccc1)N1CCN(Cc2ccccc2)CC1)c1ccccc1 (configuration not stated) | 84% | 104% | 112% | 104% | 104% | 80.7% |  | 95.8% | 70.3% | 98%
21 | O=C1c2cc3c(cc2-c2c1c1ccc(Cl)cc1c(=O)n2CCCNCCO)OCO3 | -73% (active) | -70.9% (active) | -84.5% (active) | -81.4% (active) | -75.4% (active) | -79.4% (active) |  | -81.6% (active) | -88.6% (active) | -82.2% (active)
22 | Nc1ccc2c(c1Br)Cc1ccccc1-2 | 92% | 104% | 114% | 97.8% | 102% | 76% |  | 107% | 99.2% | 86%
23 | O=C(CN1CCN(c2ccc(Cl)cc2)CC1)N1CCN(c2nnc(-c3ccc(Cl)cc3)c(-c3ccc(Cl)cc3)n2)CC1 | 85% | 62% | 77.9% | 103% | 75.3% | 60.1% |  | 80.6% | 90.8% | 15%
24 | C[C@@H]1CN(c2nc3c(cc2F)c(=O)c(C(=O)O)cn3C(C)(C)C)C[C@H](C)N1 | 95.2% | 91% | 93.7% | 98.5% | 107% | 71.6% |  | 112% | 110% | 99.9%
25 | N#Cc1c(NC(=O)c2ccco2)[n+]([O-])c2cc(Cl)c(Cl)cc2[n+]1[O-] | 86.3% | 106% | 121% | 137% | 109% | 212% |  | 107% | 114% | 96.6%
26 | CCSCC1CC(O)(c2ccccc2)C(c2ccccc2)C(c2ccc(Cl)cc2)O1 (configuration not stated) | 14.7% | -1.26% (active) | 18% | 16.4% | -45.8% (active) | -3.51% (active) |  | 3.26% (active) | -100% (active) | -23.1% (active)
27 | Cc1cc(C(=O)Nc2ccc3cc(CN4CCOCC4)ccc3n2)c(C)n1-c1ccccc1 | 12.7% | 21.9% | 94.2% | 36% | 59.3% | 51.7% |  | 56.7% | 40.5% | 28%
28 | Clc1ccc(C2c3ccccc3-c3nccn32)c(Cl)c1 (configuration not stated) | 40% | 66.6% | 88.1% | 78.2% | 88.5% | -2.6% (active) |  | 80.8% | 97.2% | 79.6%
